Experimental data as given in PubChem BioAssay AID1508602 (The Scripps Research Institute Molecular Screening Center, 2020).
Screen size: about 650,000 compounds; about 6,800 (1%) were called active. This is one part of a sample in which actives are shown more often than they occur. Cut-off read from the data, not from the text of the source: active = activation above about 4.9%; inactive = the rest.

The compounds below were run against G-protein coupled receptor 151 (Homo sapiens) (UniProt Q8TDV0) (assay: activators of human GPR151, primary screen, cell-based, PathHunter beta-arrestin, luminescence (AID 1508602;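 note: 0% = median of compound wells and 100% = cells with positive control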)). Settings: PathHunter beta-arrestin GPR151 cells, at 11.2 µM, hits give high values.
Sequence of G-protein coupled receptor 151 (Homo sapiens) (Q8TDV0 whole entry, looked up): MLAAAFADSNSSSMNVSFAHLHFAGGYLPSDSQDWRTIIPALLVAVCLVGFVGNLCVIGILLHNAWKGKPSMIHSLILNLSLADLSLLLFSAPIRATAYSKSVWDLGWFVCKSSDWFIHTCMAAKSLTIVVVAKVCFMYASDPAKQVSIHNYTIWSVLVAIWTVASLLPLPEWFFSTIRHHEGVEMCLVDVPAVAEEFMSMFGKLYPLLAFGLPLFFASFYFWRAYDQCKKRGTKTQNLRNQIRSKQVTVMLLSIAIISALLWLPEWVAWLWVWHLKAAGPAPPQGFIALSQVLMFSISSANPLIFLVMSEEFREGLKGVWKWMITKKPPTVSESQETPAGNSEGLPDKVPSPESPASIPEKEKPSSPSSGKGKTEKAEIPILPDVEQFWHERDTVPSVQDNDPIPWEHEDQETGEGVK

SMILES | activation
Cc1cc(Cl)ccc1C(=O)C1CCCN(Cc2ncc[nH]2)C1 (stereo not given) | -0.596% (inactive)
CC[n+]1c(/C=C/C=C2\N(C)c3ccccc3C2(C)C)n(-c2ccccc2)c2ccc(Cl)cc21 | 5.9% (active)
C=CCOC(=O)C1=C(C)OC(N)=C(C(=O)OCC)C12C(=O)N(CC=C)c1ccccc12 (stereo not given) | -0.446% (inactive)
COc1ccccc1N1CCN(C(CNC(=O)Oc2ccccc2)c2cccnc2)CC1 (stereo not given) | 9.52% (active)
O=C(Cc1cccs1)N1CCN(Cc2nnnn2-c2ccc(F)cc2)CC1 | 1.07% (inactive)
Cc1ccc(Cc2nc[nH]c2C)cc1 | 0.705% (inactive)
COc1cc(Br)cc(CN2CC3CC(C2)c2cccc(=O)n2C3)c1O (stereo not given) | -0.476% (inactive)
CCOC(=O)C1=C(N)Oc2n[nH]c(C)c2C12C(=O)Nc1ccc(Br)cc12 (stereo not given) | 0.383% (inactive)
O=C(O)C1C2CC3CC(C2)CC1(n1ncc(NC2CCCC2)c(Cl)c1=O)C3 (stereo not given) | 1.35% (inactive)
CCOC(=O)C1=C(N)OC2=C(C(=O)CCC2)C12C(=O)Nc1ccc(Br)cc12 (stereo not given) | 9.15% (active)
C=CCN1C(=O)NC(=O)/C(=C/c2ccc(O)c(OC)c2)C1=O | -0.157% (inactive)
COc1ccc(CCNCc2ccc(O)cc2)cc1 | 1.2% (inactive)
COc1cc(NC(=O)CCc2nc(C3=CCN(C)CC3)no2)cc(OC)c1OC | -0.399% (inactive)
O=c1cccc2n1CC1CC2CN(Cc2ccc(F)cc2)C1 (stereo not given) | 1.89% (inactive)
COc1cc(/C=C2\C(=O)NC(=O)N(c3ccccc3)C2=O)ccc1O | 8.77% (active)
COc1ccccc1N1C(=O)NC(=O)/C(=C\c2ccc(Cl)cc2Cl)C1=O | 0.657% (inactive)
O=C(NCC(c1cccnc1)N1CCN(c2ccccc2)CC1)Oc1ccccc1 (stereo not given) | 0.68% (inactive)
COc1ccccc1N1CCN(Cc2cccc(O)c2)CC1 | 0.277% (inactive)
CCOC(=O)C1=C(C)OC(N)=C(C(=O)OC)C12C(=O)Nc1ccc(Br)cc12 (stereo not given) | -0.299% (inactive)
CC(C)c1ccc(NC(=O)c2cc3cccnc3n(Cc3ccc(F)cc3)c2=O)cc1 | 1.47% (inactive)
